Results published in the supplement of paper PMC5499739.
Over roughly 16,000 sequences, “Z-score” has its median near -0.37; the highest 2% begin near 3.2. The list comes from a sample in which the highest values are over-represented; it also holds similar and randomly drawn sequences.

Test system: RBM10 RRM1-ZnF (GST-tagged construct)
Test: RNAcompete 7-mer binding Z-score; higher = stronger binding preference
Procedure, shortened: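 A one-sided Z-score for enrichment, taken across the probes containing each heptamer motif, was assigned to every such motif. The RNA came from a designed pool of 241 399 sequences up to 41 nt (1.5 nmol), bound by 20 pmol of GST-tagged RBM10 constructs in 1 ml Hepes pH 7.8 buffer with glutathione Sepharose beads for 30 min at 4°C. Four 2-min washes at 4°C preceded identification of bound RNA by microarray hybridisation.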

| Sequence | RNAcompete 7-mer binding Z-score |
| --- | --- |
| GGGGAUU | 2.75 |
| GGUGGUG | 3.56 |
| GUGUCCA | -0.457 |
| GGAUGUG | 3.43 |
| AGUGGUG | 2.37 |
| AAGUGGU | 1.82 |
| GGGUAGA | 3.74 |
| CCACUAC | -0.623 |
| GGGAUAG | 4 |
| GGUGAGA | 2.57 |
| GCAGGGU | 3.43 |
| AAAUGGA | 3.63 |
| CCCCCAU | -0.448 |
| ACUAGGG | 2.03 |
| CGUCUGC | -0.759 |
| UUGGGGG | 3.56 |
| GAUAGUC | -0.279 |
| UUUAGGG | 1.65 |
| AGGUUCA | -0.0285 |
| CCGACGC | -0.477 |
| CUGAGGG | 1.81 |
| GGGAGCC | 0.917 |
| GUGGAGC | 2.91 |
| CGGAUGU | 1.04 |

| Sequence | RNAcompete 7-mer binding Z-score |
| --- | --- |
| GGGAGGC | 2.92 |
| UGGGGUG | 4.74 |
| GGUGGGU | 3.78 |
| UCGAAGA | -0.171 |
| UGUACAC | -0.24 |
| GUGGGCA | 3.06 |
| CUGGGGG | 2.28 |
| GAGGAGA | 1.69 |
| UGGGUAU | 2.37 |
| AUUUAAG | -0.298 |
| UAGUUAA | -0.373 |
| AAUUUGA | -0.399 |
| CUGGGGU | 2.18 |
| AUGGGGA | 4.27 |
| GGUUAGG | 4.59 |
| AGCAAUC | -0.435 |
| AAUAGGG | 3.28 |
| CGGGUAU | 1.59 |
| CUGUUCU | -0.847 |
| AAUGGGU | 3.89 |
| GUAUGGG | 4.25 |
| UGUGGUG | 1.84 |
| UAAGGAA | 1.64 |
| CAGGGGU | 3.01 |

| Sequence | RNAcompete 7-mer binding Z-score |
| --- | --- |
| GGCGGGU | 2.9 |
| UGUGGUU | 1.84 |
| UGGGGUU | 3.29 |
| CGAAUGG | 1.29 |
| CGAAGGU | 1.5 |
| GUGUGGA | 2.98 |
| UUUUGAU | -0.629 |
| CCUCCUC | -0.542 |
| CGGAAAA | 0.654 |
| AAAUCCC | -0.86 |
| GGUGGAA | 3.81 |
| AUAUUAU | -0.402 |
| AGGGUUG | 3.8 |
| UGGGCGG | 3.38 |
| AUGAAGG | 2.96 |
| CGUGAGG | 1.35 |
| UCGGUGU | 0.524 |
| CGGGGUA | 3.2 |
| GUGGGAG | 4.08 |
| AAACCAG | -0.324 |
| UGGGAUG | 3.61 |
| AUGGAGU | 2.63 |
| CAAUGAA | -0.496 |
| GGGUAAG | 4.39 |

| Sequence | RNAcompete 7-mer binding Z-score |
| --- | --- |
| AAGGAGG | 4.7 |
| AUGGGAC | 2.09 |
| CUGAAGG | 1.22 |
| GUGGAAC | 1.61 |
| GGUAGGC | 1.92 |
| UAGGAAA | 1.47 |
| GUGAAGG | 3.74 |
| AGGUAGC | 0.803 |
| CUUCGGC | -0.759 |
| CACGGGG | 2.66 |
| AGUGGAU | 2.35 |
| UGGGUAC | 2.69 |
| CCUACCU | -0.766 |
| CGGGGAG | 2.57 |
| AAUUAUA | -0.464 |
| AGGGGGC | 1.83 |
| GGGUGAA | 3.87 |
| AUGCAAG | 0.472 |
| CGGGUCU | 0.339 |
| GAUGGAC | 1.78 |
| CGCGCCA | -0.337 |
| AUGGACG | 2.69 |
| UGUGGGC | 2.06 |
| AUGAGGC | 0.969 |

| Sequence | RNAcompete 7-mer binding Z-score |
| --- | --- |
| UGGGCGC | 1.16 |
| ACAGGGC | 1.84 |
| GGAAAAA | 1.86 |
| GAAAGUU | 0.225 |
| GCGAAAA | 0.0528 |
| CGUUUGG | 0.296 |
| UAUGGAG | 1.67 |
| GGGGGCG | 2.47 |
| GUAAGGA | 2.67 |
| AGGUUGG | 3.06 |
| AGCUUAC | -0.639 |
| CUAAGAA | -0.331 |
| CGAUUGG | 0.949 |
| AAUUUCG | -0.607 |
| AAAGUCC | -0.561 |
| AUGUGGG | 3.84 |
| CGUUGAG | -0.0512 |
| GUUCUGU | -0.431 |
| GGAGAGG | 3.41 |
| CCGGGGG | 1.54 |
| ACGCUCU | -0.688 |
| AGGAGGA | 2.25 |
| GCGUUUG | 0.131 |
| CUACAUG | -0.591 |

| Sequence | RNAcompete 7-mer binding Z-score |
| --- | --- |
| GGUAGCG | 1.67 |
| UAGGGGG | 3.97 |
| UUAUCGG | -0.171 |
| AUAAGGA | 2.08 |
| CCAUCUG | -0.772 |
| UAGAUGG | 2.26 |
| UUGGCGA | 0.605 |
| AAAAGGG | 3.8 |
| AGUGGAC | 1.34 |
| ACUACUG | -0.428 |
| GGAAAAG | 3.24 |
| UACUUUC | -0.974 |
| CAUCACC | -0.795 |
| ACCGUUC | -0.948 |
| CGUAGGU | 0.949 |
| GCCAGUA | -0.288 |
| AGUGGUA | 2.01 |
| CAAGGAU | 1.36 |
| UGGUAGG | 2.98 |
| ACCCGGU | -0.415 |
| CUGGAGA | 0.501 |
| CAAGUAA | -0.275 |
| GUGUGGG | 3.93 |
| CAAAGGG | 2.23 |

| Sequence | RNAcompete 7-mer binding Z-score |
| --- | --- |
| UUACGCU | -0.5 |
| UCGUCAA | -0.594 |
| AGUGGGG | 4.49 |
| CGGUUGA | 1.01 |
| GAAGGUG | 4.59 |
| AGGUGUU | 0.988 |
| GCAUUCA | -0.396 |
| CUGGGUU | 1.53 |
| UUAUCAG | -0.399 |
| AUGGAUU | 1.71 |
| UCGUACU | -0.539 |
| AACUUCC | -0.919 |
| AUGGAUG | 3.28 |
| AGUAGGA | 2.8 |
| AAUUCAG | -0.496 |
| GUGUUUA | 0.27 |
| GUUGCGU | 0.257 |
| UAAAUAU | -0.425 |
| GGUAGGA | 3.4 |
| GGGGGUG | 4.02 |
| GAGUUAA | 0.29 |
| CGUAGAG | 0.381 |
| UGACCCC | -0.246 |
| CUACUGA | -0.659 |

| Sequence | RNAcompete 7-mer binding Z-score |
| --- | --- |
| CAGGAAA | 0.94 |
| CAUGGAG | 1.48 |
| AAUUGGG | 2.54 |
| UGUAGAG | 0.923 |
| UGGGUUA | 3.28 |
| AGGAGGC | 1.37 |
| GGAAGGC | 2.63 |
| ACUGGGG | 1.89 |
| CGGGGGU | 3.46 |
| CACGCGC | -0.366 |
| GUCCGAC | -0.662 |
| GAUGGAA | 3.36 |
| UGGGUGC | 2.92 |
| CCGUUCC | -0.967 |
| CGCAUAC | -0.61 |
| AAAAUAU | -0.324 |
| GCGGUGA | 1.2 |
| AGAUAUC | -0.688 |
| AGGAGUG | 2.91 |
| UCGCGUA | -0.532 |
